# Source: PubChem BioAssay
# This is a sample that favours compounds with a hit; in the whole collection about 19% have one here.
# DT40 TDP1 no CPT: qHTS for Inhibitors of human tyrosyl-DNA phosphodiesterase 1 (TDP1): qHTS in cells in absence of CPT; Potency, µM (series often up to 46.2 µM), without a hit: at the highest dose activity change, negative = growth inhibition, actives largely listed as inhibitors; AID 686978, 2013; 420,000 tested, 15% active; DT40 Tdp1-/- hTDP1 cells, no CPT, ATP luminescence, 48 h; note: nearly all actives have a fitted effect of over 55% in size
#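 Cells were dispensed at 400 per well, compounds added by pin tool, plates incubated ≥48 hr at 37 °C, then CellTiter-Glo added for 30 min at room temperature before luminescence reading. Line: DT40 Tdp1-/- complemented with hTDP1; camptothecin omitted.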
# HT1080 IDH1KD tx: qHTS for induction of synthetic lethality in tumor cells producing 2HG: qHTS for the HT-1080-IDH1KD cell line | HT-1080 IDH1 knockdown viability, ATP luminescence, 48 h | Potency, µM (series often up to 46.1 µM), inactives show at the highest dose activity, negative = toxicity, hits mostly cytotoxic | 360,000 tested, 2% active;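 note: 0% = DMSO wells and -100% = cell-free medium wells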
#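 HT-1080-IDH1KD cells (IDH1 knocked down), 750/well in RPMI with 5% FBS, treated with compound 48 h at 37 degrees C. Viability by CellTiter-Glo luminescence, normalised to DMSO and no-cell wells; concentration-response curves classed.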
# HT1080NT lethal: qHTS for induction of synthetic lethality in tumor cells producing 2HG: qHTS for the HT-1080-NT fibrosarcoma cell line. HT-1080-NT fibrosarcoma viability, CellTiter-Glo ATP luminescence, 48 h. Potency, µM (series often up to 46.1 µM), without a hit: at the top dose activity, negative = less viability, most hits filed as cytotoxic. 360,000 tested, 1.6% active. AID 686970, 2013;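 note: NT is the 2HG producing partner of a matched IDH1 knockdown line; 0% = DMSO-treated cells and -100% = media-only wells without cells; nearly all actives have a fitted effect of over 55% in size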
#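 HT-1080-NT; 750 cells/well; 5% FBS RPMI; 48 h compound, 37 degrees C; CellTiter-Glo luminescence; curve fitting and curve-class assignment.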
# KB-3-1 cytotox: qHTS assay for MDR1-selective chemotherapeutics: Primary screen using the parental adenocarcinoma cell KB-3-1; 400,000 tested, 1.4% active; KB-3-1 viability, CellTiter-Glo ATP luminescence, 72 h; AID 1347075, 2019; Potency, µM (highest dose often 46.1 µM), usual class: cytotoxic; note: nearly all actives have a fitted effect of over 60% in size
#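 Using CellTiter-Glo luminescence, growth of non-resistant KB-3-1 adenocarcinoma cells is assessed 72 h after pin-tool compound addition at 37 °C. Normalized responses across the concentration series yield fitted curves.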
# DT40 TDP1 CPT: qHTS for Inhibitors of human tyrosyl-DNA phosphodiesterase 1 (TDP1): qHTS in cells in presence of CPT; Potency, µM (series often up to 46.2 µM), for the others: at the highest dose activity change, negative = growth inhibition, usual class: inhibitors; chicken DT40 Tdp1-/-;hTDP1 cells + 20 nM CPT, ATP luminescence, 48 h; 420,000 tested, 12% active; AID 686979, 2013; note: nearly all actives have a fitted effect of over 55% in size
#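 Chicken DT40 Tdp1-/- cells stably complemented with human TDP1 were seeded at 400 cells/well in medium containing 20 nM camptothecin, exposed to pin-transferred compounds, and grown at 37 °C for at least 48 hr. Viability was read as ATP luminescence.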
# KB-V1 cytotox: qHTS assay for MDR1-selective chemotherapeutics: Primary screen using the drug-selected MDR subline cells KB-V1. 400,000 tested, 3.4% active. Potency, µM (titrated, usually from 46.1 µM), usual class: cytotoxic. AID 1347076, 2019. KB-V1 MDR cells viability, CellTiter-Glo, 72 h; note: nearly all actives have a fitted effect of over 60% in size
#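 Following 72 h at 37 degrees C with compound, KB-V1 cell viability was read by CellTiter-Glo luminescence, medium being phenol-red-free DMEM plus 10% FBS; concentration-response parameters came from normalized, curve-fitted qHTS data.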
# Active calls of the source: *; i = inactive; ? = inconclusive; nt = no result shown; [ ] = dose if it differs, or a comment. Calls come from the whole dose curve; as a rule, active = well fitted curve in the direction sought with a large enough effect; inconclusive = small, poorly fitted or top-dose-only effect, or another doubt; inactive = no such curve, though single readings can be large; an effect the other way counts as inactive or inconclusive. Unless noted, % is set by controls: 0 for no effect and ±100 for the full control effect; potency is the fitted concentration of half-maximal effect.
SMILES,DT40 TDP1 no CPT,HT1080 IDH1KD tx,HT1080NT lethal,KB-3-1 cytotox,DT40 TDP1 CPT,KB-V1 cytotox
COc1ccc(-c2cn3c(n2)sc2cc(C(=O)Nc4cc(Cl)ccc4C)ccc23)cc1,2.91µM*,nt,nt,nt,6.51µM*,nt
COc1ccccc1C(=O)NCCSc1c(C)[nH]c2ccccc12,23.1µM*,nt,nt,i,16.4µM*,?
CCCC(=O)Nc1cc(OC)c(NC(=S)Nc2ccc(CC)cc2)cc1OC,16.4µM*,23.6%,22.2%,i,0.6%,i
COc1cccc(NC(=O)Cn2c(=O)n(CCCCC(=O)NCCc3ccccc3)c(=O)c3ccccc32)c1,?,nt,nt,i,?,i
CC(C)C(N)c1csc(Nc2nncc3ccccc23)n1 (stereo not given),16.4µM*,?,?,i,?,?
CC(C)CCNC(=O)c1ccc2c(c1)NC(=O)C(CS(=O)(=O)Cc1ccc(F)cc1)N2 (stereo not given),16.4µM*,nt,nt,i,16.4µM*,i
CCCC(=O)N1CCN(c2nc3c(OC)ccc(Cl)c3s2)CC1,-8.2%,-7.9%,-8.2%,i,?,i
Cc1ccc(Sc2c(C)nn(C(C)(C)C)c2OC(=O)CC(C)C)cc1,?,nt,nt,i,?,i
COc1ccc(C(=O)NNc2ccccc2)cc1,21.4%,-9.9%,?,i,18.5%,i
O=C(CSc1nnc(CNC(=O)c2ccc(F)cc2)o1)NCC1CCCO1 (stereo not given),1.3%,2.0%,5.8%,i,-8.6%,?
CCOc1ccc(Oc2ccc(C(F)(F)F)cc2NC(=O)C2=COCCO2)cc1,?,0.3%,-1.0%,i,?,i
CCC1Nc2ncnc(N3CCOCC3)c2N(Cc2ccc(Br)cc2)C1=O (stereo not given),?,-1.3%,-1.9%,i,?,i
O=C(CCl)NC(Cc1c[nH]c2ccc(OCc3ccccc3)cc12)C(=O)O (stereo not given),-7.7%,1.0%,12.2%,i,16.1%,i
Cc1ccsc1C(=O)N1CCC1(C)C(=O)Nc1ccc2c(c1)OCCO2 (stereo not given),?,1.2%,21.5%,i,-23.3%,i
COc1ccc([N+](=O)[O-])cc1NC(=O)CSc1nc(C)c(C)c(C)n1,?,16.3%,20.6%,i,?,i
CCOC(=O)c1[nH]c2cc3c(cc2c1NC(=O)CN1CC(C)CC(C)C1)OCO3 (stereo not given),25.9µM*,-17.7%,?,?,?,?
CCCc1cc(=O)[nH]c(SCC(=O)Nc2cccc(S(=O)(=O)N3CCOCC3)c2)n1,-4.3%,0.2%,0.0%,nt,14.2%,nt
CCc1cccc(CC)c1NC(=O)C1CN(S(=O)(=O)c2ccccc2)CCN1S(=O)(=O)c1ccccc1 (stereo not given),?,17.4%,5.7%,i,?,i
Cc1ccc(S(=O)(=O)N(C)C)cc1NC(=O)c1ccc2ccccc2n1,?,8.5%,5.0%,i,20.6µM*,i
CCSc1nn(CC(=O)Nc2cccc(Cl)c2)c(N)c1S(=O)(=O)c1ccc(OC)cc1,?,nt,nt,i,?,i
COc1ccc(Cl)cc1Nc1nc(N)c2ccccc2n1,?,?,?,i,?,i
O=C1CC2(CCN(C(=O)c3ccc(F)c(F)c3)CC2)Oc2ccccc21,?,2.3%,0.1%,i,29.1µM*,i
CC(=O)NCc1ccc(C(=O)CCl)s1,1.16µM*,?,?,?,0.517µM*,i
COc1ccccc1C(CNC(=O)c1ccc(OCc2c(C)noc2C)cc1)N1CCCC1 (stereo not given),-16.0%,-2.1%,-7.8%,?,?,?
CCC(Oc1ccccc1)C(=O)N[C@@H]1C(=O)N2[C@@H]1SC(C)(C)[C@@H]2C(=O)O (stereo not given in full),0.4%,nt,nt,nt,0.3%,nt
SMILES,DT40 TDP1 no CPT,HT1080 IDH1KD tx,HT1080NT lethal,KB-3-1 cytotox,DT40 TDP1 CPT,KB-V1 cytotox
CCCCC(=O)N1CCN(c2nc3c(C)c(C)ccc3s2)CC1,18.4µM*,nt,nt,?,?,i
COc1ccccc1-c1nnc(SCC(=O)Nc2ccccc2F)o1,20.6µM*,nt,nt,i,20.6µM*,i
CCCC(=O)Nc1cc(C(=O)N(C)CC(OC)OC)ccc1S(=O)(=O)c1ccc(C)cc1,2.5%,-6.3%,1.9%,i,-6.1%,i
CCOc1ccc(C(=O)N2CCN(Cc3cc(=O)n4nc(-c5cccc(OC)c5)sc4n3)CC2)cc1,20.6µM*,nt,nt,i,?,i
O=C1C[C@H]2C=CCc3cccc(c32)CN1Cc1cccc(F)c1,10µM*,nt,nt,i,15.8µM*,i
COc1ccc(NCc2nnc(SCC(=O)NCc3ccco3)n2-c2ccccc2OC)cc1,-18.1%,-2.1%,-8.2%,i,-12.5%,i
CC1SC(c2ccc(F)cc2)N(CCc2ccccc2)C1=O (stereo not given),23.1µM*,11.2%,-1.7%,i,0.5%,i
O=C(O)C1C=CCC(C(=O)O)C1 (stereo not given),16.2%,5.8%,4.8%,i,11.9%,i
Cc1ccc(S(=O)(=O)N2CCN(c3ncnc4sccc34)CC2)cc1,3.26µM*,-24.8%,-27.3%,?,7.31µM*,?
O=C(Nc1ccccc1Cl)N1CCC2(CC1)Oc1ccccc1C(=O)N2Cc1ccc(F)cc1,20.6µM*,nt,nt,i,?,i
CCOc1cc(C(=O)Nc2cccc(-c3nc4ccccc4o3)c2)cc(OCC)c1OCC,?,nt,nt,i,-0.1%,i
CC(=O)c1ccc(Nc2ncnc3ccc(Br)cc23)cc1,?,2.0%,-5.6%,i,-22.0%,i
COc1cc(NC(=O)c2cccs2)ccc1NC(=O)c1cc2ccccc2o1,11.6µM*,10.7%,-2.2%,i,?,i
CCOc1cc2c3c(c1)C1(OCCO1)C(=O)N3C(C)(C)CC2C (stereo not given),?,-2.3%[9.24 µM],-1.4%,i,?,i
COc1ccc(-c2csc(N(CCCN(C)C)C(=O)c3ccc(F)cc3)n2)cc1,?,?,-21.5%,i,-34.9%,?
